IP6K1 inh: Primary qHTS assay for small molecule inhibitors of Inositol hexaphosphate kinase 1 (IP6K1); activity change, % (series mostly up to about 58 µM); Inositol hexakisphosphate kinase 1 (Homo sapiens), Q92551; 140,000 tested, 0.81% active; IP6K1 kinase, ADP-Glo luminescence, 2 h; hits give low values; AID 1645851, 2021; in the data active = activity change below about -25%
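ADP-Glo luminescence measures ADP made by human IP6K1 during a 2 h RT reaction with ATP/IP6 (mix at 1.3 mM/130 uM); top library doses 57.5 and 19.1 uM final.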
SNCA expr inhib: Primary qHTS assay for inhibitors of alpha-synuclein gene (SNCA) expression | 140,000 tested, 0.17% active | HEK-293 SNCA-luciferase knock-in, luminescence, 24 h | AID 1671194, 2021 | Potency, µM (top dose mostly 57.2 µM), usual class: inhibitors; also: nearly all actives have a fitted effect of over 45% in size
SNCA viab count: GF-AFC viability counterscreen for inhibitors of alpha-synuclein gene (SNCA) expression; HEK-293-SNCA-luc viability, GF-AFC fluorescence, 24 h; Potency, µM (series often up to 57.1 µM), most hits filed as cytotoxic; 150,000 tested, 0.12% active; AID 1671193, 2021; also: nearly all actives have a fitted effect of over 30% in size
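Cytotoxicity counterscreen: after 24 h compound treatment of genome-edited SNCA-luciferase HEK-293 cells, live-cell protease substrate GF-AFC read by fluorescence after 30 min; activity scaled between DMSO (0%) and medium-only (-100%), curves Hill-fitted.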
KDM5B inh: Primary screen for KDM5B Histone Demethylases FDH-coupled qHTS | 220,000 tested, 2.6% active | AID 1347165, 2019 | KDM5B demethylase, FDH-coupled NADH fluorescence (FDH is formaldehyde dehydrogenase) | Potency, µM (titrated, usually from 57.7 µM), usual class: inhibitors; also: nearly all actives have a fitted effect of over 70% in size
Target sequence (Q9UGL1 whole entry, looked up): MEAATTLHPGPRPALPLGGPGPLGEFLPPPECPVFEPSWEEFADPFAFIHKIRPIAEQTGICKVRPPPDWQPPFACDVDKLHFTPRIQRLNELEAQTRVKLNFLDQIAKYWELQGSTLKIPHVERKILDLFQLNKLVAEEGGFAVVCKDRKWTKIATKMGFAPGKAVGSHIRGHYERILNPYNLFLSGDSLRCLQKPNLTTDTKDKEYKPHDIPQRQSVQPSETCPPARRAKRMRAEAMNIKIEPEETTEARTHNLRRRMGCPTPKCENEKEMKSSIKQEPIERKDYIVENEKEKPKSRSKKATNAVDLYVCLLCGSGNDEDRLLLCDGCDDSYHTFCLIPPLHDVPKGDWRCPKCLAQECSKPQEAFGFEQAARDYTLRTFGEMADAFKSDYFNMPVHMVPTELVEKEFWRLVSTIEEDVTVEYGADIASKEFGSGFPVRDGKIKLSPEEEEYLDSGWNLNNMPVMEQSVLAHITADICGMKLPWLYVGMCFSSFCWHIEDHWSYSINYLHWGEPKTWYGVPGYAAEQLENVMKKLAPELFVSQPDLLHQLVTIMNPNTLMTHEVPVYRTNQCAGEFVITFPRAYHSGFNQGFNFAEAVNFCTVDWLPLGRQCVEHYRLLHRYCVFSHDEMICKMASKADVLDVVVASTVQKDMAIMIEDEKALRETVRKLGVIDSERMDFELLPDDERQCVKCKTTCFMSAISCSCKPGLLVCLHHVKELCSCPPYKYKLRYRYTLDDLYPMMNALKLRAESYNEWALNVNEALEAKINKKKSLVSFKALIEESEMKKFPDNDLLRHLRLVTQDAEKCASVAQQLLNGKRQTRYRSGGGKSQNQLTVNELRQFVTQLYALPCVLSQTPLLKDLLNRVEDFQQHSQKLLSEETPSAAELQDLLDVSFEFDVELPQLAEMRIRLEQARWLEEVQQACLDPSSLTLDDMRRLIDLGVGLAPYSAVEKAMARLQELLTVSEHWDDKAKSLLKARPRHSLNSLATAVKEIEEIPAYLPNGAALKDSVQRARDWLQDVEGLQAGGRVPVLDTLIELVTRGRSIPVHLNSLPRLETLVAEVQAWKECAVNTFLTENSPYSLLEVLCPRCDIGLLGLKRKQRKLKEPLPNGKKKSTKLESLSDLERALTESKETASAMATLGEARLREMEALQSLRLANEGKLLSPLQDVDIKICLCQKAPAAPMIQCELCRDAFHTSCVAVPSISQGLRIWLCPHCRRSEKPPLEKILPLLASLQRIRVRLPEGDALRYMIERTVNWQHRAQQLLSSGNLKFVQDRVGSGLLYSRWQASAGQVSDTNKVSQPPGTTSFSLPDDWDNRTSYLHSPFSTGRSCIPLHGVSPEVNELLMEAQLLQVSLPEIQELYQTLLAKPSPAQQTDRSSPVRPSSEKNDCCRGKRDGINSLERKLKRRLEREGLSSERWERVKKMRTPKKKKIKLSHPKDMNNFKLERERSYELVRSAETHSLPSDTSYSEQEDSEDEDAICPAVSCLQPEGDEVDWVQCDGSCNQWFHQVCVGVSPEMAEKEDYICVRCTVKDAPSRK
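Coupled FDH/NAD⁺ fluorescence readout. KDM5BΔAP 200 nM final; compound titration, 10 min RT preincubation; substrate mix 12.5 µM H3K4me3, 25 µM 2-OG, 50 µM Fe(II), 100 µM ascorbate, 0.25 mM NAD⁺, 0.25 U/mL FDH; ΔRFU over 30 min.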
Numbers stand for hits; n = inactive; u = inconclusive; x = no result shown. Rows were chosen to be rich in hits. Some 2.8% of all compounds tested hit in one or more screens of this group. Unless noted, calls follow the shape of the dose curve; as a rule, active = well fitted curve in the direction sought with a large enough effect; inconclusive = small, poorly fitted or top-dose-only effect, or another doubt; inactive = no such curve, though single readings can be large; an effect the other way counts as inactive or inconclusive.

SMILES | IP6K1 inh | SNCA expr inhib | SNCA viab count | KDM5B inh
CN1CCN(S(=O)(=O)c2ccc(F)cc2F)CC12CCNC(=O)CC2 (stereo unspecified) | n | n | n | n
COCCN1C(=O)CC[C@]2(C(=O)NCc3cccc(F)c3)CCCC[C@@H]12 | n | n | n | n
Cc1cc(C)c2c(C(=O)N3CCN(C)C4(CCN(C)CC4)C3)cc(C)nc2c1 | n | n | n | 25µM
O=C(c1ccc2nc(-c3ccccc3)cn2c1)N1C[C@@H]2CCC[C@H]1C2 | n | n | n | 22µM
O=C1CC2(CCN(C(=O)c3ccccc3)CC2)Oc2ccccc21 | n | n | n | 32µM
COc1ccccc1-c1cnc2n[nH]c(-c3ccccc3)c2n1 | n | u | n | 35µM
O=C(CSc1oc(-c2ccco2)nc1S(=O)(=O)c1ccc(Br)cc1)c1ccccc1 | -28 | n | n | u
COc1cc(C2Oc3c(OC)cc(CCCO[C@@H]4O[C@H](CO)[C@@H](O)[C@H](O)[C@H]4O)cc3C2CO)ccc1O (stereo partly specified) | n | x | n | x
COCCCn1c(C)cc(C(=O)N2CCCC(CO)CCNC(=O)CC2)c1C (stereo unspecified) | n | n | n | n
CC1(C)CC(NC(=S)Nc2ccc(Cl)cc2)CC(C)(C)N1 | x | x | x | n
Fc1ccc(-c2ccc3ncc(Nc4ccnc(N5CCOCC5)c4)n3n2)cc1 | n | n | u | n
COc1ccc(NC(=O)N2CCc3c(C(=O)NCCCN4CCCC4=O)cccc32)cc1 | n | 10µM | n | n
COc1ccc2[nH]c(=O)c(CCC(=O)N3CCN(CC(C)C)CC3)cc2c1 | n | n | n | 28µM
COc1cc(OC)c(NC(=O)C2CCCN(c3ccc4nncn4n3)C2)cc1Cl (stereo unspecified) | x | x | x | n
CCOc1ccccc1NC(=O)c1cc2c(N3CCSCC3)nc(C)cn2n1 | n | n | n | 28µM
O=C(O)Cn1ccc2cc(OCc3cccc(-c4ccncc4)c3)cnc21 | n | n | n | u
COc1ccc2c(C)c(CCC(=O)Nc3nc4ccccc4[nH]3)c(=O)oc2c1C | x | x | x | n
O=C(COc1ccc(Cl)cc1)NCCc1csc(-c2ccncc2)n1 | x | x | x | n
O=C(NCCc1nc(-c2cccnc2)n[nH]1)C1NCCc2[nH]cnc21 (stereo unspecified) | n | n | n | 7.9µM
Cc1ccc(/C=C/c2onc(C)c2S(=O)(=O)N2CCC(C(=O)NCc3ccco3)CC2)cc1 | n | n | n | u
CN(C)c1cccc(NC(=O)c2ccc3c(c2)NC(C)(COc2cccnc2)CO3)c1 (stereo unspecified) | n | n | n | u
Cc1cccc(-c2cccc(CCOc3cnc4c(ccn4CC(=O)O)c3)c2)c1 | n | n | n | 32µM
Cc1ccc(NC(=O)c2cc3c(N4CCSCC4)nc(C)cn3n2)c(C)c1 | n | n | n | 32µM
CC(NC(=O)CCc1ccccc1)C(=O)N1CCN(c2ccccn2)CC1 (stereo unspecified) | n | n | n | 25µM
O=C1NC2(CCN([S+](=O)([O-])c3ccccc3)C2)COc2ccccc21 (stereo unspecified) | n | n | n | n
SMILES | IP6K1 inh | SNCA expr inhib | SNCA viab count | KDM5B inh
CC1(COc2ccccc2)COc2ccc(C(=O)NCc3cccnc3)cc2N1 (stereo unspecified) | n | n | n | 35µM
CCCCN(C)C(=O)CSc1nc2ccccc2nc1Cc1ccc(C)cc1 | n | 14µM | u | n
Cc1cnc(-c2ccccc2)n1CC1CCN(S(=O)(=O)Cc2ccccc2F)CC1 | n | n | n | n
CC(C)CNC(=O)CN1CCN(Cc2nc3ccccc3o2)CC1 | x | x | x | n
CC(=O)N1CCCC(C(=O)NCCc2csc(-c3ccncc3)n2)C1 (stereo unspecified) | n | n | n | 22µM
CC(=O)N1CCCN(c2ncnc3c2CN(C2CCCNCC2)C(=O)CN3C)CC1 (stereo unspecified) | n | n | n | n
C=CCNC(=O)N[C@H]1[C@H](O)[C@@H](Oc2ccccc2)[C@@H]2OC[C@H]1O2 | n | n | n | n
Cc1ccc2nc(SCc3nc(-c4ccc(Cl)cc4)no3)[nH]c2c1 | n | 22µM | n | n
COc1ccc(-c2ccc3nc(-c4cccc(Br)c4)oc3c2)c(OC)c1OC | n | u | n | n
COc1ccc(Nc2ncc(-c3cnn(C)c3)c3c2OCC3)cc1 | n | n | n | 35.5µM
Cc1ccccc1CN1Cc2nc(-c3cccc(C(N)=O)c3)ccc2OCC1=O | n | n | n | 32µM
CS(=O)c1ccc(-c2nc(-c3ccc(F)cc3)c(-c3ccncc3)[nH]2)cc1 (stereo unspecified) | n | 12µM | n | x
O=c1cc(N2CCOCC2)oc2c(-c3ccc(F)cc3)nccc12 | n | n | n | 35.5µM
CCc1ccc(-c2noc(CN3CCCC3c3cc(OC)ccc3OC)n2)cc1 (stereo unspecified) | x | x | x | n

Screening data as filed in PubChem BioAssay.
